Only some compounds are listed: those with a hit (about 4.6% of all), similar ones and a draw of the others.
TRHR agonist-1: TRH receptor (human) agonism | TRHR cells, calcium flux fluo-8, FDSS agonist mode | activation, % at 2 µM | 360,000 tested, 0.18% active | AID 493084
Target sequence (P34981 whole entry, looked up): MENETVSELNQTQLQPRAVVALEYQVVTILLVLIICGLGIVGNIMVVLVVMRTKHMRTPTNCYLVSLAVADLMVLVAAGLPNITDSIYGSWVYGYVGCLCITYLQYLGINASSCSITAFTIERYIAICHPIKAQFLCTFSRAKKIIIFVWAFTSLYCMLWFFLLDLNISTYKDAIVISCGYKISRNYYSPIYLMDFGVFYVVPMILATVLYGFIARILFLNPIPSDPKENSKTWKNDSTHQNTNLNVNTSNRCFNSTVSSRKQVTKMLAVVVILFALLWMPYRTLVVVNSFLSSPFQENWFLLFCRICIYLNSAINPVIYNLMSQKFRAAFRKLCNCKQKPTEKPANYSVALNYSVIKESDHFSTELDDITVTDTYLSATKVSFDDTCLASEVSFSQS
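TRHR-expressing cells, plated overnight in medium with 10% serum, were loaded with fluo-8 calcium dye at room temperature. After a 10 s baseline, library compound was pin-added and calcium release was recorded kinetically (ex 480/em 530) as agonist response.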
TRHR enhancer-1: allosteric enhancers of human TRH receptor; enhancement, % at 2 µM; AID 493056; P34981; TRHR cells, fluo-8 calcium fluorescence, EC20 TRH enhancement; 360,000 tested, 0.66% active; in the data active = enhancement above about 30%
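Enhancer read-out: after compound pinning and an initial kinetic agonist-mode read, an EC20 of TRH (10 nM final) was injected and fluo-8 calcium signal (Ex 480/Em 530) followed at 1 s/cycle for 100 cycles in TRHR-expressing cells.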
D1 antag: human D1 dopamine receptor antagonism | activity change, negative = inhibition, % at 10 µM | 360,000 tested, 3.2% active | P21728 | HEK293 TREx D1 cells, calcium flux, dopamine EC80; active compounds read low; in the data active = activity change below about -30%
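HEK293 T-REx cells expressing inducible, force-coupled D1 receptor; no-wash Ca dye, 30–90 min RT. Cmpd → 180 s read at 1 Hz → EC80 DA → 180 s read.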
D1 PAM: enhances dopamine response at the human D1 receptor. HEK293 TREx D1 cells, calcium flux, dopamine EC20 potentiation. potentiation, % at 10 µM. 360,000 tested, 0.036% active. AID 504651; in the data active = potentiation above about 30%
D1 agonist: agonists of human D1 dopamine receptor. HEK293 T-REx D1 cells, calcium flux, agonist mode. activation, % at 2 µM. 360,000 tested, 1% active. AID 504660
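Tetracycline-induced HEK293 TREx D1 cells, force-coupled to calcium signalling, were dye-loaded with a no-wash calcium kit. Compound was pin-added after a 10 s baseline. Fluorescence was read kinetically at 1 cycle/s for 180 s, with calcium rises flagged as agonism.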
TRHR enhancer-2: confirmation of human TRH receptor allosteric enhancers; shares compounds with TRHR enhancer-1; TRH receptor cell assay, enhancer confirmation qHTS; activity change, negative = inhibition, % at 46.1 µM; 970 tested, under 10 active; AID 493076; active = well fitted curve in the direction sought with a large enough effect; inconclusive = small, poorly fitted or top-dose-only effect, or another doubt; inactive = no such curve, though single readings can be large; an effect the other way counts as inactive or inconclusive;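 note: compound effect scored on response to added TRH at EC20 of 10 nM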
TRHR agonist-2: human TRH receptor agonism confirmation. shares compounds with TRHR enhancer-1. TRHR-expressing cells, agonist activation read-out. Potency, µM (top dose mostly 46.1 µM), hits mostly activators. 970 tested, 8% active. AID 493078; active = well fitted curve in the direction sought with a large enough effect; inconclusive = small, poorly fitted or top-dose-only effect, or another doubt; inactive = no such curve, though single readings can be large; an effect the other way counts as inactive or inconclusive; note: nearly all actives have a fitted effect of over 75% in size
Hits are given with their value; i = inactive; ? = inconclusive; nt = not tested or not shown. Cut-off read from the data, not from the text of the source, unless noted: active = activation above about 30%; inactive = the rest.

SMILES | TRHR agonist-1 | TRHR enhancer-1 | D1 antag | D1 PAM | D1 agonist | TRHR enhancer-2 | TRHR agonist-2
COc1cc(OC)cc(C(=O)NCc2cc(C)nc3ccccc23)c1 | 33 | i | i | i | i | i | i
Cc1ccc(OCC(=O)OCC(=O)c2cccc([N+](=O)[O-])c2)cc1C | i | i | i | i | i | nt | nt
O=S(=O)(Nc1ccc(-c2csc(-c3ccccc3)n2)cc1)c1ccc(F)cc1 | i | i | i | i | i | nt | nt
C#Cc1ccc([C@H]2C=C(C(=O)N3CCN(Cc4ccc5c(c4)OCO5)CC3)O[C@@H](OCc3ccc(CO)cc3)C2)cc1 | i | i | i | i | i | nt | nt
CCNC(=O)COc1ccc(Br)cc1Cl | i | i | i | i | i | nt | nt
CCCCn1nnnc1SCC(=O)NNC(=O)C1CCCCC1 | i | 42 | i | i | i | i | i
O=S(=O)(Nc1cc(S(=O)(=O)N2CCCC2)ccc1O)c1ccc(Cl)s1 | i | i | i | i | i | nt | nt
COc1ccc(S(=O)(=O)c2nnn(-c3cccc(OC)c3)c2N)cc1 | i | i | i | i | i | nt | nt
O=C(Nc1ccccc1C(=O)Nc1ccccc1)c1ccccc1F | i | 48 | i | i | i | ? | i
Cc1oc2cc3oc(=O)c(CC(=O)N[C@@H](C)C(=O)NC(Cc4ccc(Cl)cc4)C(=O)O)c(C)c3cc2c1C (stereo partly specified) | i | 44 | i | i | i | i | i
COc1ccc(C2(C(=O)NC(C)C)CCCC2)cc1OC | i | 52.2 | i | i | i | i | i
CCCCN1C(=O)/C(=C/C=C2/CC(C)(C)CN2C)SC1=S | 39 | i | i | i | 128 | i | 9.2µM
CC(C)(C)NC(=O)C(c1ccccn1)N(C(=O)c1csnn1)C1CCCCC1 (stereo unspecified) | i | i | i | i | i | nt | nt
COc1cc(C(=S)N2CCOCC2)ccc1OC(=O)c1cccc(C)c1 | i | 48.5 | i | i | i | i | i
Cc1ccc(C(=O)NCCN2CCOCC2)cc1 | i | i | i | i | i | nt | nt
Cc1ccc2oc(=O)c(S(=O)(=O)c3ccc(F)cc3)cc2c1 | i | i | i | i | i | nt | nt
CCOC(=O)c1ccc(NC(=O)CN2C(=O)C(C)SC(C)C2=O)cc1 (stereo unspecified) | i | i | i | i | i | nt | nt
N#C/C(C(=O)Oc1ccccc1)=C1/Nc2ccccc2-c2ccccc21 | i | i | i | i | i | nt | nt
CC(C)Oc1ccc(/C=C(/NC(=O)c2ccccc2)C(=O)NCCC(=O)O)cc1 | i | 47 | i | i | i | i | i
CCOC(=O)C1CCN(C(=O)c2cc3c(ccc4ccccc43)o2)CC1 | i | 42 | i | i | i | i | i
COc1cccc(-c2ccc(NC(=O)C3CCCN(Cc4cnc(C)n4C)C3)cc2)c1 (stereo unspecified) | i | i | i | i | i | nt | nt
CCC(=O)NCCSc1c[nH]c2ccccc12 | i | i | i | i | i | nt | nt
O=C(CC1S/C(=N/N=C/c2cccnc2)NC1=O)Nc1ccccc1 (stereo unspecified) | i | i | i | i | i | nt | nt
CCN(CC)C(=O)C1CCN(c2ncnc3c2cnn3-c2ccc(C)cc2C)CC1 | i | 44.5 | i | i | i | i | i
Cc1ccc(NC(=O)CSc2ccc(-c3ccccn3)nn2)c(C)c1 | i | i | i | i | i | nt | nt
SMILES | TRHR agonist-1 | TRHR enhancer-1 | D1 antag | D1 PAM | D1 agonist | TRHR enhancer-2 | TRHR agonist-2
Nc1nc(SCC(=O)N2CCOCC2)[nH]c(=O)c1-c1ccccc1 | i | 65 | i | i | i | i | i
Cc1ccccc1N=Nc1c(N)n[nH]c1N | i | i | i | i | i | nt | nt
Cc1cccc(C)c1NC(=S)N1CCC(c2ccccc2)C1 (stereo unspecified) | i | 49 | i | i | i | i | i
Cc1cc(OCCOCCNC(C)C)cc(C)c1Cl | i | i | i | i | i | nt | nt
CCOC(=O)c1cnc(-n2nc(C)cc2C)nc1Nc1ccc(OC)cc1 | i | 42 | i | i | i | i | ?
C[N+](C)(C)CCOC(N)=O | i | i | i | i | i | i | i
N#C/C(=C(/O)c1ccccc1F)c1nc2cc(C(F)(F)F)ccc2s1 | i | 41.1 | i | i | i | i | i
CNC(=O)c1cc2cc(OC)ccc2oc1=O | i | i | i | i | i | nt | nt
Nc1nnc(-c2cc3c(ccc4ccccc43)oc2=O)s1 | 41 | i | i | i | 49 | i | ?
Cc1ccc(-c2nn(-c3ccccc3)cc2C2CC(c3cccs3)=NN2C(=O)CCC(=O)O)cc1 (stereo unspecified) | i | i | i | i | i | nt | nt
CCCn1c(SCC(=O)N2CCCCC2)nnc1C(C)C | 32 | i | i | i | i | i | i
O=C(NCCC1=CCCCC1)c1ccc2c(c1)ncn2-c1cccc(Cl)c1 | i | i | i | i | i | nt | nt
COc1cc(NC(=S)NCCc2c[nH]c3ccccc23)c(OC)cc1Cl | i | 49 | i | i | i | i | i
O=C(Nc1cc2c3c(c1)CC(=O)N3CCC2)c1ccc(Cl)cc1 | i | i | i | i | i | nt | nt
Cc1cc(OCCCCNC(C)C)cc(C(C)C)c1 | i | 42 | i | i | i | i | i
Cc1c(C(=O)Nc2ccc(OC(F)(F)F)cc2)sc2nc3n(c(=O)c12)CCC3 | i | i | i | i | i | nt | nt
CN1CCN(C(=O)c2cc(COc3ccccc3)on2)[C@@H](c2ccccc2)C1 | i | i | i | i | i | nt | nt
COc1cc(/C=N/NC(=O)c2ccc3nc[nH]c3c2)cc(OC)c1OC | i | i | i | i | i | nt | nt
Cn1cccc1/C=N\NC(=O)C1COc2ccc(C(C)(C)C)cc2O1 (stereo unspecified) | i | i | i | i | i | nt | nt
COc1ccc(OC)c(CNS(=O)(=O)c2c(C(=O)N3CCC(C)CC3)c(C)n(C)c2C)c1 | i | i | i | i | i | nt | nt
CC(C)NC[C@H](O)COc1cccc2[nH]ccc12 | i | i | i | i | i | nt | nt
O=C(Nc1ccccc1)/C(=C/c1ccc2c(c1)OCO2)NC(=O)c1ccco1 | i | 52 | i | i | i | i | i
O=C(CCn1c(=O)sc2ccccc21)Nc1ccon1 | i | 43 | i | i | i | i | i
COc1ccc(CCNC(=O)c2cc3c(=O)n(C)c4ccccc4c3n2C)c(OC)c1 | i | i | i | i | i | nt | nt
COc1ccc2oc(=O)c(C(=O)NC3CCCCCC3)cc2c1 | i | 51 | i | i | i | i | i
Cc1ccc(O)c(NC(=O)c2ccccc2-c2ccccc2C(=O)O)c1 | i | 43 | i | i | i | i | i
CCC(Sc1nnc(C)n2c1cc1occc12)C(=O)Nc1ccccc1F (stereo unspecified) | i | i | i | i | i | nt | nt
CCC(=O)N=C1SC2CS(=O)(=O)CC2N1c1cccc(OC)c1 (stereo unspecified) | i | i | i | i | i | nt | nt
COc1ccc(-c2cc(C(=O)NCCN3CCOCC3)c3cc(C(C)C)ccc3n2)cc1 | i | 46.6 | i | i | i | i | i
Cc1ccc(N2CC(C(=O)NCCCn3ccnc3)CC2=O)cc1 (stereo unspecified) | i | i | i | i | i | nt | nt
